# Results reported in PubChem BioAssay AID1578 (Sanford-Burnham Center for Chemical Genomics, 2009).
# Out of some 290,000 compounds screened, about 3,000 (1%) were called active. This excerpt belongs to a sample that is enriched for actives. Values without a mark were called inactive. No stated cut-off is given here; in the data, active means inhibition mostly above about 36% (no sharp cut-off); inactive means mostly below about 34%.
# Assay: inhibition of NOD1-driven NF-kB reporter – cell-based, luminescence, uHTS, primary screen (AID 1578);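 further: HEK-293T reporter cells stimulated with the NOD1 agonist gamma-tri-DAP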
# Conditions: NOD1-driven NF-kB luciferase reporter cells, at 4 µM, active compounds read high
row,Compound,inhibition
1,C/C(=N\NC(=O)c1nnn(-c2nonc2N)c1CN(C)c1ccccc1)c1cccs1,-19.9%
2,CN=C1SC(CC(=O)Nc2ccccc2F)C(=O)N1/N=C/c1ccc(O)c(OC)c1 (configuration not stated),47.1% (active)
3,O=C(CSc1nc2ccccc2[nH]1)N1CCN(c2ccccc2)CC1,-37.6%
4,CCOc1ccc2nc(Cl)c(/C=C/C(=O)c3ccco3)cc2c1,69.3% (active)
5,COC(=O)C(CCSC)NS(=O)(=O)c1ccc(Cl)cc1 (configuration not stated),-19.4%
6,CC(NS(=O)(=O)c1ccc(NC(=O)N2CCCCC2)cc1)c1ccccc1 (configuration not stated),-19.3%
7,CC(=O)c1c(C)n(-c2ccc(C)cc2)c2ccc(O)cc12,33.3%
8,COc1ccccc1N1CCN(C(=O)c2sc3nc(C)nc(N4CCN(c5ccccn5)CC4)c3c2C)CC1,33.2%
9,Cc1nn(C)cc1CN(C)Cc1c(C(=O)N(C)Cc2ccccc2)nc2ccccn12,-20.3%
10,Cc1ccc(NC(=O)C2CCC(CNC(=O)[C@@H]3Cc4ccccc4CN3)CC2)cc1 (some centres not stated),-2.3%
11,Nc1cc(-c2ccc(Br)cc2)nn1Cc1ccccc1,46.7% (active)
12,Cc1cc(C(=O)N/N=C/c2ccc([N+](=O)[O-])cc2)c2ccccc2n1,8.1%
13,O=C(/C=C/Nc1ccccc1Br)c1ccccn1,84.5% (active)
14,Cn1c(=O)c2nc3ccccc3nc2n(C)c1=O,-21.3%
15,O=C(Nc1ccccn1)c1ccc(Br)c(S(=O)(=O)N2CCCCC2)c1,-25.4%
16,O=C(C[N+]1(CC#Cc2ccccc2)CCCCC1)c1ccc(Cl)cc1,-15.6%
17,CCCCNc1c([N+](=O)[O-])c(=O)n(C)c2ccccc12,-21.6%
18,Cc1c(C(=O)N2CCOCC2)sc(NC(=O)c2ccc([N+](=O)[O-])cc2)c1C#N,-2.6%
19,CCC(C)(C)c1ccc(OCCCC[n+]2ccccc2)c(C(C)(C)CC)c1,11.8%
20,CC1CCc2c(sc3ncn(CC(=O)N=Nc4c(O)[nH]c5ccccc45)c(=O)c23)C1 (configuration not stated),4%
21,Brc1cccc(-c2nc3cccnc3nc2-c2cccc(Br)c2)c1,23.6%
22,CCOCCc1nnc(NC(=O)C(C)Oc2ccccc2)s1 (configuration not stated),-60.4%
23,O=C1NC(=S)S/C1=C\c1ccc(SCc2ccco2)o1,-10.8%
24,Cc1ccc(-n2c(C)n[nH]c2=S)cc1C,3.4%
25,COc1ccccc1NC(=O)CCc1nnc2ccc(N3CCN(C)CC3)nn12,-20.3%
26,O=C(c1noc2c1CCc1ccccc1-2)N1CCc2ccccc2C1,-25%
27,Cc1cccc(NC(=S)NCCC(C)C)c1,69.1% (active)
